Test systems include HCT-15 colon; HT29 colon; SNB-75 CNS; SNB-19 CNS; U251 CNS; PC-3 prostate; SK-MEL-5 melanoma; UACC-62 melanoma; LOX IMVI melanoma; SK-MEL-28 melanoma.
Common to all, as to test: NCI-60 one-dose screen, 48 h (100 = growth as untreated, 0 = no growth, -100 = all killed)
Holding throughout (details): 10 µM

Molecules are shown by their SMILES. About 83,000 compounds went through this panel and 20% of them were active in at least one assay; those are over-represented in the sample as a whole.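 Cell lines were cultured in 96-well plates, exposed to a single compound concentration, and assessed for percent growth 48 hours later.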 Values without a mark were called inactive. Active and inactive are the calls of the source. How the source made its calls: active means growth percent below 10; inactive means the rest.

On to `O=C(CCn1cnc2c(cc(-c3ccccc3)n2-c2ccccc2)c1=O)Nc1ccc(F)cc1`, for which the growth in the assay on HCT-15 colon is 81.4%; in the assay with HT29 colon it was 89.9%; in the assay with SNB-75 CNS, 4.9% (active); in the assay on SNB-19 CNS, 72.9%; in the assay with U251 CNS, 70.9%; with PC-3 prostate it was 68.6%. For the same molecule, the growth in the assay on SK-MEL-5 melanoma was 77.5%; with UACC-62 melanoma, 63.2%; with LOX IMVI melanoma it was 79.4%; with SK-MEL-28 melanoma, 80.5%.

With `COc1cc(-c2ccc(N=Nc3ccc4c(S(=O)(=O)O)ccc(N)c4c3O)c(OC)c2)ccc1N=Nc1ccc2c(S(=O)(=O)O)ccc(N)c2c1O`, the growth in the assay with HCT-15 colon was 110%; in the assay with HT29 colon, 105%; with SNB-75 CNS it was 70.9%; in the assay with SNB-19 CNS it was 110%; with U251 CNS it was 107%; in the assay on PC-3 prostate it was 98.7%. Besides, the growth in the assay on SK-MEL-5 melanoma is 105%; in the assay with UACC-62 melanoma, 111%; in the assay on LOX IMVI melanoma it was 102%; in the assay with SK-MEL-28 melanoma, 103%.

On to `CCNCC(=O)Nc1ccc(C(=O)OCC)cc1`, for which the growth is 104% in the assay on HCT-15 colon; 90.7% with HT29 colon; 86.6% with SNB-75 CNS; 109% in the assay with SNB-19 CNS; 97.7% in the assay with U251 CNS; 98.3% in the assay on PC-3 prostate. Moreover, the growth is 108% with SK-MEL-5 melanoma, 99.2% in the assay on UACC-62 melanoma, 95% in the assay with LOX IMVI melanoma and 103% with SK-MEL-28 melanoma.

In the case of `O=C1Cc2cc(CCN3CCN(c4nsc5ccccc45)CC3)c(Cl)cc2N1`, the growth with HCT-15 colon was 85.1%; in the assay with HT29 colon it was 90.1%; with SNB-75 CNS, 78.8%; with SNB-19 CNS, 94.1%; in the assay on U251 CNS it was 94.7%; in the assay with PC-3 prostate, 72.3%. Also, the growth with SK-MEL-5 melanoma is 92%; in the assay on UACC-62 melanoma, 84.8%; in the assay on LOX IMVI melanoma it was 96.8%; in the assay on SK-MEL-28 melanoma it was 90.3%.

For `COc1ccc(-c2cc(-c3ccccc3)nc(SCCCCCCC(=O)NO)n2)cc1`, the growth in the assay with HCT-15 colon is 44.3%; with HT29 colon, 27%; in the assay with SNB-75 CNS, 24.8%; with SNB-19 CNS, 60.6%; in the assay on U251 CNS, 51.5%; in the assay on PC-3 prostate it was 58.8%. For the same molecule, the growth in the assay on SK-MEL-5 melanoma was 13.1%; in the assay on UACC-62 melanoma, 24.8%; in the assay on LOX IMVI melanoma, 13.1%; in the assay on SK-MEL-28 melanoma it was 67.9%.

On to `O=C(Cn1cc(CO)nn1)Nc1nc2ccccc2s1`, for which the growth in the assay on HCT-15 colon is 105%; in the assay with HT29 colon, 99.5%; with SNB-75 CNS, 92.4%; in the assay with SNB-19 CNS it was 96.9%; in the assay on U251 CNS, 102%; in the assay with PC-3 prostate, 96.3%. The growth in the assay on SK-MEL-5 melanoma is 102%; in the assay with UACC-62 melanoma, 97%; in the assay with LOX IMVI melanoma, 95.1%; with SK-MEL-28 melanoma, 106%.

With `C=C1CCC2(C#N)[C@H]3[C@H](CC[C@@H]2C)[C@@H](C)C[C@@H](CC(C)(C)NC(=O)CN2CCC2=O)[C@H]13` (stereo not given in full), the growth is 47.3% with HCT-15 colon; 75.6% with HT29 colon; 57.4% in the assay with SNB-75 CNS; 40.2% in the assay with SNB-19 CNS; 33.6% with U251 CNS; 17.8% with PC-3 prostate. For the same molecule, the growth in the assay with SK-MEL-5 melanoma was 27.4%; with UACC-62 melanoma, 48.5%; with LOX IMVI melanoma, 54.2%; in the assay on SK-MEL-28 melanoma, 73.9%.

In the case of `CCCCN1C(=O)CC(SC2CC(=O)N(CCCC)C2=O)C1=O` (stereo not given), the growth in the assay with HCT-15 colon was 120%; in the assay on HT29 colon it was 76.1%; in the assay with SNB-75 CNS it was 87.4%; in the assay with SNB-19 CNS, 99.5%; in the assay with U251 CNS it was 107%; in the assay on PC-3 prostate it was 99.4%. The growth is 104% with SK-MEL-5 melanoma, 96.6% with UACC-62 melanoma, 95% with LOX IMVI melanoma and 121% in the assay with SK-MEL-28 melanoma.

On to `O=[N+]([O-])c1cc(Cl)cc(Cl)c1O`, for which the growth is 101% in the assay with HCT-15 colon; 97.7% in the assay with HT29 colon; 90.8% with SNB-75 CNS; 103% in the assay on SNB-19 CNS; 104% with U251 CNS; 103% in the assay with PC-3 prostate. Also, the growth with SK-MEL-5 melanoma was 101%; with UACC-62 melanoma, 103%; in the assay on LOX IMVI melanoma, 92.6%; with SK-MEL-28 melanoma, 102%.

As to `O=C(Nc1cccc2c1CCCC2)c1cc2ccccc2cc1O`, the growth was 30.8% with HCT-15 colon; 90.5% in the assay with HT29 colon; 63.8% with SNB-75 CNS; 30.1% in the assay on SNB-19 CNS; 33.8% in the assay on U251 CNS; 12.8% in the assay on PC-3 prostate. The growth with SK-MEL-5 melanoma was -37.8% (active); in the assay on UACC-62 melanoma, 23%; with LOX IMVI melanoma, 27.2%; in the assay with SK-MEL-28 melanoma, 34.2%.

Regarding `Cc1cc(Br)nnc1Br`, the growth in the assay with HCT-15 colon is 102%; in the assay with HT29 colon, 113%; with SNB-75 CNS it was 75.4%; with SNB-19 CNS, 110%; in the assay on U251 CNS it was 112%; in the assay on PC-3 prostate, 110%. In addition, the growth in the assay with SK-MEL-5 melanoma was 94.7%; in the assay with UACC-62 melanoma, 111%; in the assay on LOX IMVI melanoma it was 108%; in the assay on SK-MEL-28 melanoma, 114%.

Turning to `COc1ccc(-c2csc(NC(=O)c3ccc(Cc4n[nH]c(=O)c5cccnc45)cc3)n2)cc1`, the growth with HCT-15 colon is 85.8%; in the assay with HT29 colon, 104%; in the assay with SNB-75 CNS, 82.6%; in the assay on SNB-19 CNS, 89.8%; with U251 CNS, 99.1%; with PC-3 prostate, 77.9%. In addition, the growth in the assay on SK-MEL-5 melanoma was 85.7%; in the assay with UACC-62 melanoma, 74.5%; with LOX IMVI melanoma, 90.3%; in the assay on SK-MEL-28 melanoma, 95.2%.

Consider `CN(C)CCCOc1ccc(OCCCN(C)C)c2c1C(=O)c1ccccc1C2=O`, for which the growth is 91.5% in the assay on HCT-15 colon; -20.6% (active) with HT29 colon; -20.6% (active) with SNB-75 CNS; 7.81% (active) in the assay on SNB-19 CNS; 5.27% (active) in the assay with U251 CNS; 11% in the assay on PC-3 prostate. In addition, the growth in the assay with SK-MEL-5 melanoma is 10.5%; in the assay with UACC-62 melanoma it was -46.4% (active); with LOX IMVI melanoma it was -13.2% (active); in the assay on SK-MEL-28 melanoma it was -4.67% (active).

Source of the values: PubChem BioAssay (NCI).
